# Measurements from PubChem BioAssay (Tox21).
# Inconclusive results are not listed. A call without a number means that no potency is given here. Calls of active or inactive are those of the source. The call rests on the fitted dose curve.
# Biological target: Acetylcholinesterase (Homo sapiens) (UniProt P22303)
# Test: Acetylcholinesterase (AChE) small molecule antagonists: enzyme-based qHTS assay (AID 1347397); further: nearly all actives have a fitted effect of over 55% in size
# Details: Potency: AChE enzyme activity inhibition; outcome: AChE enzyme activity inhibition; series mostly up to 115 µM
# Procedure, shortened: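 Compound or DMSO vehicle was pin-transferred onto recombinant human AChE (50 mU/mL as dispensed) and left 30 min at room temperature. Acetylthiocholine with DTNB then started the reaction, read colorimetrically 10 min later.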
# Sequence of Acetylcholinesterase (Homo sapiens) (P22303 whole entry, looked up): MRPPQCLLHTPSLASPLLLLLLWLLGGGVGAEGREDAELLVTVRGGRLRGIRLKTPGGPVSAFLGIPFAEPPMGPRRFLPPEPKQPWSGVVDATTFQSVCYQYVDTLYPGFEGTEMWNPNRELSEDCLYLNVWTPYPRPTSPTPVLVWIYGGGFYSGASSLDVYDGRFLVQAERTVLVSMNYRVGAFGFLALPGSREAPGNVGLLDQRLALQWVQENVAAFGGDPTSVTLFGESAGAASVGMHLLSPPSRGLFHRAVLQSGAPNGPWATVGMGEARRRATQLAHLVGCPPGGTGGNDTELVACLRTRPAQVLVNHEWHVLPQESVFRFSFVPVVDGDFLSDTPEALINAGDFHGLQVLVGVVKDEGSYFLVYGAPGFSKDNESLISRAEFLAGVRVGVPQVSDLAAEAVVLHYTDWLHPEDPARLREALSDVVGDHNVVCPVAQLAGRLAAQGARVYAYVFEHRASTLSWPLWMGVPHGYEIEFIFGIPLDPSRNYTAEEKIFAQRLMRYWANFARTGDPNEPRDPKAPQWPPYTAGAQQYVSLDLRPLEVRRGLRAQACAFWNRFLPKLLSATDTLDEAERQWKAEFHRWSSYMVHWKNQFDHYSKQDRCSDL
row,SMILES,Potency
1,O=C(Nc1ccc(Oc2ccc(Cl)cc2)c(Cl)c1)c1cc(I)cc(I)c1O,inactive
2,COC(=O)c1cc(Cl)ccc1[N+](=O)[O-],inactive
3,N#CC1(c2ccc(F)cc2)CCC(=O)CC1,inactive
4,CC[N+](CC)(CC)CCOc1ccc(/C=C/c2ccccc2)cc1,inactive
5,NC(N)=NN=C(/C=C/c1ccc([N+](=O)[O-])o1)/C=C/c1ccc([N+](=O)[O-])o1,inactive
6,CCOCCOCCOC(C)=O,inactive
7,Cc1[nH]c(=O)c(C#N)cc1-c1ccncc1,inactive
8,CC(=O)OCC(=O)[C@@]1(O)CC[C@H]2[C@@H]3CCC4=CC(=O)C=C[C@]4(C)[C@@]3(F)[C@@H](O)C[C@@]21C,inactive
9,Nc1ccc2c(S(=O)(=O)O)cccc2c1S(=O)(=O)O,inactive
10,CCOC(=O)c1nc(C(Cl)(Cl)Cl)n(-c2ccc(Cl)cc2Cl)n1,inactive
11,CC1=CCCC(C)(C)C12CCC(C)O2 (stereo not given),inactive
12,Cc1cccc(O)c1N,inactive
13,S=c1[nH]c2ccccc2s1,inactive
14,CCCCCCCCCCCCCCCCOS(=O)(=O)O,inactive
15,CCCCCCCCCCCBr,inactive
16,O=C1C(O)=C(O)C(=O)C(O)=C1O,inactive

# Biological target: Acetylcholinesterase (Homo sapiens) (UniProt P22303)
# Test: Acetylcholinesterase (AChE) small molecule antagonists: fluorescence cell-based qHTS assay (AID 1347398); further: nearly all actives have a fitted effect of over 50% in size; further: potency means the concentration at half of the fitted maximal effect
# Details: SH-SY5Y cells; Potency: AChE activity; outcome: AChE activity; series mostly up to 115 µM
# Procedure, shortened: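 Using neuroblastoma SH-SY5Y cells as the enzyme source, test chemicals are preincubated 30 min at 37 C; AChE-driven acetylthiocholine cleavage is then quantified by thiocholine-dependent Thiolite Green fluorescence after 40 min at room temperature.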
SMILES,Potency,"activity change, negative = inhibition"
Oc1cccc(Nc2ccccc2)c1,inactive,
NCCCCCCNCCCCCCN,39.3 µM (active),
CC1=CC=C(C(C)C)CC1,inactive,
OCCC1CCCCN1 (stereo not given),inactive,
CC(C)C(O)C(C)(C)CO (stereo not given),inactive,
CCC(C)COC(=O)CC(C)C (stereo not given),inactive,
O=C1c2ccccc2S(=O)(=O)N1CCCCN1CCN(c2ncccn2)CC1,inactive,
COC(=O)c1cc(Cl)ccc1OC,inactive,
CC1=C2[C@H](/C=C(\C)C(=O)O)CC[C@@H](C)[C@H]2CC1,inactive,
Cc1cccc(C)c1NC(=O)c1ccccc1C(=O)O,inactive,
O=C(O)C1(C(=O)Nc2ccc(Cl)cc2Cl)CC1,inactive,
Cc1nc(-c2ccc(Cl)cc2)oc1COC(C)(C)C(=O)O,inactive,
Cc1cccc(C)c1NC(=O)c1cc(S(N)(=O)=O)c(Cl)cc1O,inactive,
Oc1ccc(-c2ccc(O)cc2)cc1,inactive,
OCc1ccccn1,inactive,
CCCCC(CC)(CO)CO,inactive,
Cc1ccc(C(N)=O)cc1N,inactive,
S=C([S-])NCCNC(=S)[S-].[Mn+2],39.9 µM (active),
Cc1ccccc1N=Nc1ccc(N=Nc2c(O)ccc3ccccc23)c(C)c1,inactive,
CCCCCCCC[N+](CCCCCCCC)(CCCCCCCC)CCCCCCCC,70.9 µM (active),

SMILES,Potency,"activity change, negative = inhibition"
O=C(O)c1cccc(-c2noc(-c3ccccc3F)n2)c1,inactive,
Nc1cnn([C@@H]2O[C@H](CO)[C@@H](O)[C@H]2O)c(=O)n1,inactive,
O=C(O)c1ccc2c(c1)nc(C(=O)NC1CCN(C3CC3)CC1)n2Cc1cc(-c2ccc(Cl)s2)on1,,-24.8% [at 23.8 µM] (inactive)
O=C(Nc1ccc(Oc2ccc(Cl)cc2)c(Cl)c1)c1cc(I)cc(I)c1O,inactive,
COC(=O)c1cc(Cl)ccc1[N+](=O)[O-],inactive,
N#CC1(c2ccc(F)cc2)CCC(=O)CC1,inactive,
CC[N+](CC)(CC)CCOc1ccc(/C=C/c2ccccc2)cc1,34.7 µM (active),
NC(N)=NN=C(/C=C/c1ccc([N+](=O)[O-])o1)/C=C/c1ccc([N+](=O)[O-])o1,inactive,
CCOCCOCCOC(C)=O,inactive,
Cc1[nH]c(=O)c(C#N)cc1-c1ccncc1,inactive,
CC(=O)OCC(=O)[C@@]1(O)CC[C@H]2[C@@H]3CCC4=CC(=O)C=C[C@]4(C)[C@@]3(F)[C@@H](O)C[C@@]21C,inactive,
Nc1ccc2c(S(=O)(=O)O)cccc2c1S(=O)(=O)O,inactive,
CCOC(=O)c1nc(C(Cl)(Cl)Cl)n(-c2ccc(Cl)cc2Cl)n1,inactive,
CC1=CCCC(C)(C)C12CCC(C)O2 (stereo not given),inactive,
Cc1cccc(O)c1N,inactive,
S=c1[nH]c2ccccc2s1,inactive,
CCCCCCCCCCCCCCCCOS(=O)(=O)O,inactive,
CCCCCCCCCCCBr,inactive,
O=C1C(O)=C(O)C(=O)C(O)=C1O,inactive,
